Bioassay records (PubChem BioAssay)
JMJD2E inh: inhibitors of human JMJD2E histone demethylase | JMJD2E catalytic domain, FDH-coupled NADH fluorescence (FDH is formaldehyde dehydrogenase) | Potency, µM (top dose mostly 57.1 µM), actives largely listed as inhibitors | hit rate 1.6% among 230,000; also: nearly all actives have a fitted effect of over 50% in size
Target sequence (B2RXH2 1-337 limits assumed): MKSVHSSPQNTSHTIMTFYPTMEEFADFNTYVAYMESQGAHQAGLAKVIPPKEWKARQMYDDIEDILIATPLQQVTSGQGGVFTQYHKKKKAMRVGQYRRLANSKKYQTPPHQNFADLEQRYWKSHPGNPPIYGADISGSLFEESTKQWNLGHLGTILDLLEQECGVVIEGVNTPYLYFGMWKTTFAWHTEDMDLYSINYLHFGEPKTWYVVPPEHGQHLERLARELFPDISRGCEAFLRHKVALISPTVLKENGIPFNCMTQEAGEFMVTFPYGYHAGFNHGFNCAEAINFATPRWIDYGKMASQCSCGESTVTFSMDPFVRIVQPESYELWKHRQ
HPGD block: HPGD (human) dehydrogenase inhibition | hit rate 4.3% among 150,000 | AID 894 | purified HPGD, NADH fluorescence kinetic, PGE2 substrate | Potency, µM, usual class: inhibitors | P15428
Target sequence (P15428 whole entry, looked up): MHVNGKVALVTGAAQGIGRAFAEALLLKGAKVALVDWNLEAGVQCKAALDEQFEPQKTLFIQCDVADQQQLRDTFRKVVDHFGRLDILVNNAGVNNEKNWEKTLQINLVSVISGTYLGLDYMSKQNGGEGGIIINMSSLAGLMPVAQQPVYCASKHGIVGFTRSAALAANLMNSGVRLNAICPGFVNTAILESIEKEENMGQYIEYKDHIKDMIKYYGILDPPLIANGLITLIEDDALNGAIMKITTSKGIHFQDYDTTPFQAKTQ
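NADH formation kinetics: reaction with 30 uM PGE2 and 1 mM NAD+ (final), 20 nM enzyme, Tris-HCl pH 8 with Tween 20, after 15 min compound preincubation at room temperature. Fluorescence change, last versus first of five reads.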
PNC inhibitor: perinucleolar compartment assembly inhibition; hit rate 3.1% among 140,000; AID 2417; activity change (PNC), negative = inhibition, % at 10 µM; PC3M PTB-GFP, PNC prevalence imaging, 16 h; stronger effect = lower value;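 active = readout at or below -70, meaning at least 70% loss of cells showing the perinucleolar compartment, a nuclear body marking cancer cells; inconclusive = readout between -30 and a set limit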
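Compounds are pinned in duplicate onto adhered PC3M cells stably expressing GFP-tagged PTB and incubated 16 h at 37 C. Cells are then fixed, nuclei stained with Hoechst, and PNC-positive cells counted.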
ALDH1A1 inh: ALDH1A1 (human) enzyme inhibition; P00352; Purified ALDH1A1, NADH fluorescence, propionaldehyde substrate; Potency, µM (highest dose often 75.3 µM), usual class: inhibitors; hit rate 7.3% among 220,000; AID 1030
Numbers stand for hits; 0 = inactive; ? = inconclusive; - = no result given; [ ] = another dose, or the depositor's remark. Rows were chosen to be rich in hits. Some 11% of all compounds tested hit in one or more screens of this group. Unless noted, calls follow the shape of the dose curve; as a rule, active = well fitted inhibition curve with a large enough effect (not every such curve was filed as active); inconclusive = small, poorly fitted or top-dose-only effect, or another doubt; inactive = no such curve, though single readings can be large or run the other way.

SMILES	JMJD2E inh	HPGD block	PNC inhibitor	ALDH1A1 inh
c1ccc2c(c1)CCN(c1nc(CN3CCOCC3)nc3sc4c(c13)CCCC4)C2	?	0	0	?
Brc1ccc(-c2nc3ncccn3c2NC2CCCCC2)o1	0	0	0	0
O=C(Cn1cc(C(F)(F)F)ccc1=O)N/N=C/c1ccc(F)cc1	0	-	-	0
COc1ccc(C(=O)N/N=C/c2sc3ccccc3c2O)cc1	35.5µM	0	?	0
CN(C)c1ccc(/C=C(/C#N)C(=O)NCc2ccccc2)o1	0	0	-83	?
O=C(c1ccccc1Oc1ccccc1)N1CCN(c2ccccc2)CC1	0	0	0	22µM
CCc1ccc(Nc2cc(=O)n(C3CCCCC3)c(=O)[nH]2)cc1	0	0	0	1.3µM
CCCCN1C(=S)NC[C@@H]1Cc1ccc(O)cc1	0	-	-	-
COc1cc(NC(=O)CN2CCN(c3ccccc3F)CC2)cc(OC)c1	0	0	?	22µM
CCc1nnc(NS(=O)(=O)c2ccc(N=Cc3c(C)[nH]n(-c4cccc(Cl)c4)c3=O)cc2)s1	0	13µM	?	?
Cc1ccccc1-c1nccc(NCCN2CCOCC2)n1	-	-	-	32µM
COc1ccc(N2CCn3c2nc2c3c(=O)n(CCc3ccccc3)c(=O)n2C)c(OC)c1	0	0	0	?
O=C(COc1ccc([N+](=O)[O-])cc1Cl)N1CCOCC1	0	-	-	-
COc1ccccc1C1OC(=O)CC1C(=O)OC[C@@H]1CCCN2CCCCC12 (stereo partly specified)	0	0	-	0
CCN(CCO)C1CC(=O)N(c2ccccc2C)C1=O (stereo unspecified)	0	0	?	3.5µM
O=C(NC1CCCCC1)c1cccs1	0	31.6µM	0	0
COC(=O)C1(C(=O)OC)C/C=C\C/C=C\c2ccccc2[C@@H]1C[N+](=O)[O-]	0	0	-	0
O=C(NNC(=S)NC1CCCCC1)c1sc2ccccc2c1Cl	0	0	0	22µM
CN1CCc2c(sc3c2C(=O)NC(c2cn(Cc4ccccc4)c4ccccc24)N3)C1 (stereo unspecified)	?	?	-103	?
Oc1ccccc1/C=N/NC(=S)NC1CC2CCC1C2 (stereo unspecified)	25µM	-	-	?
COc1ccc(NC(=O)CSc2nnc(Cc3cccs3)n2-c2ccc(C)cc2)cc1	0	0	0	16µM
CCN1CCN(CC(=O)Nc2ccc(C)cc2C)C(=O)C1=O	0	0	0	0
O=C(CCn1nc(-c2ccc(Cl)cc2)c2ccccc2c1=O)Nc1cccnc1	0	-	-	0
O=c1c2cn[nH]c2nc(SCc2c(F)cccc2F)n1-c1ccc(Cl)cc1	0	-	-	0
COc1ccc(NC(=O)CSc2nnc(CCC(=O)Nc3ccc(C)c(Cl)c3)n2C)cc1	0	0	?	0
SMILES	JMJD2E inh	HPGD block	PNC inhibitor	ALDH1A1 inh
c1cc2c3c(cccc3c1)NC1(CCCCC1)N2	3.2µM	0	0	0
Cc1ccc(OCCNC(=O)C(=O)NCc2ccco2)cc1	0	-	-	0
Nn1c(Cc2cccc3ccccc23)nnc1SC1CCOC1=O (stereo unspecified)	0	0	?	0
Cc1cc(C)c2c(N)c3cccc(C)c3nc2n1	?	?	-92	?
c1cncc(-c2cncnc2NC2CCNCC2)c1	-	-	-	25µM
O=C(c1ccc([N+](=O)[O-])cc1)N1CCN(Cc2ccccc2[N+](=O)[O-])CC1	0	-	-	10µM
O=C(Nc1ccc(C(=O)N2CCOCC2)cc1)Nc1cccc(Cl)c1	0	28.2µM	0	0
Cc1nnc(-c2ccc(N3CCCCCC3)c([N+](=O)[O-])c2)o1	0	-	-	-
CC1(C)Cc2c(c(N3CCCC3)[nH]c(=S)c2C#N)CO1	0	0	0	?
CCOC(=O)c1sc(NC(=O)CSc2nnc(-c3ccco3)n2CC)c(C(=O)OCC)c1C	0	?	0	?
C/C(=C\c1ccco1)CN1CCN(Cc2ccc(C)o2)C(CCO)C1 (stereo unspecified)	0	-	-	0
O=C(c1ccc(Cl)cc1Cl)N1CCC(c2nc3c(nnn3Cc3ccco3)c(=O)[nH]2)CC1	0	20µM	?	0
C[C@@]12CCC(=O)C[C@@H]1CC(=O)[C@H]1[C@H]3CCC[C@]3(C)C(=O)C[C@@H]12 (tested in a mixture with another compound)	0	0	-	0
CCN(CC)c1ccc(/C=N/NC(=O)c2c(Cl)cnn2C)c(O)c1	0	0	0	?
CCC(C(=O)O)C1CCC(C)C(C(C)C(O)C(C)C(=O)C(CC)C2OC3(C=CC(O)[C@@]4(CC[C@](C)(C5CC[C@@](O)(CC)C(C)O5)O4)O3)C(C)CC2C)O1 (stereo partly specified)	0	0	-	0
O=C(CSc1nnc(C2CC2)n1Cc1ccco1)NCC(F)(F)F	0	-	-	24µM
COC(=O)c1sccc1NC(=O)CSc1ccccc1NS(=O)(=O)c1ccccc1Cl	0	0	0	7.1µM
COc1ccc(-c2nnn(CC(=O)N3CCOCC3)n2)cc1	0	0	0	0
CCn1c(CNC(=O)c2cccs2)n[nH]c1=S	?	0	-109	?
O=S(=O)(NCCC1=CCCCC1)c1cccc(S(=O)(=O)N2CCOCC2)c1	0	-	0	10µM
CCN1C(=O)C(CC(=O)Nc2ccc(C)cc2C)Nc2cc(S(=O)(=O)N(C)C)ccc21 (stereo unspecified)	0	-	-	28µM
COC(=O)c1ccc(N)cc1O	0	0	?	0
O=c1c2oc3nc4c(cc3c2ncn1CCCc1ccccc1)CCCC4	?	-	-	3.98µM
CCN(CC)S(=O)(=O)c1ccc(Cl)c(C(=O)Nc2cc(C)nn2-c2ccccc2C(F)(F)F)c1	0	0	?	?
Oc1oc(-c2cccc3ccccc23)nc1/C=N/c1nccs1	0	0	?	0
SMILES	JMJD2E inh	HPGD block	PNC inhibitor	ALDH1A1 inh
O=C(CNC(=O)COc1ccccc1)NCc1ccccc1F	0	-	0	0
CC(=O)NCc1ccc(C(=O)O)cc1	0	-	-	-
Cc1nc2cnc(OCc3ccccc3)nc2n(Cc2ccc(F)cc2)c1=O	-	0	-	?
C/C=C(/CC[C@@H](C)[C@H]1CCC2C3=CC[C@H]4[C@H](C)[C@@H](O)CC[C@]4(C)C3CC[C@@]21C)C(C)C (stereo partly specified)	-	0	-	?
CO[C@@H]1COC(=O)C/C=C\[C@@H](C)[C@H](OC)COC(=O)C/C=C\[C@H]1C	-	-	-	0[13.5 µM]
O=C(c1nnsc1S(=O)c1ccc(Cl)cc1)N1CCOCC1 (stereo unspecified)	0	-	-	7.1µM
Cc1ccccc1-n1c(C)nnc1SCc1nc2ccccc2s1	0	0	0	0
Cc1ccc(NC(=O)CN2C(=O)S/C(=C\c3ccccn3)C2=O)cc1	0	-	-	0
O=C(Nc1cccc(S(=O)(=O)N2CCCCCC2)c1)c1cc(=O)c2ccccc2o1	0	-	-	11µM
CC1CC2C(C(O)C[C@]3(C)C2CC[C@]3(O)C(=O)CO)[C@]2(C)C=CC(=O)C=C12 (stereo partly specified)	0	0	-	0
Cc1ccccc1NC(=O)C(=O)N/N=C/c1cccc(Br)c1	0	0	-114	0
O=C1NN(c2cccc(Br)c2)C(=O)/C1=C/c1ccc(-c2cc([N+](=O)[O-])ccc2O)o1	0	-	-	-
CCC/C=C(\CCC)C(NP(=O)(c1ccccc1)c1ccccc1)c1ccc(-c2ccccc2)cc1 (stereo unspecified)	?	0	-	0
CCS(=O)(=O)NCCc1cc2c(OC)ccc(OC)c2[nH]c1=O	0	0	-100	?
CCOC(=O)C1CCCN(C(=O)c2cc(-c3ccc(C)cc3)nc3ccccc23)C1 (stereo unspecified)	?	-	-	0
O=C1CCC(=O)N1OCCCOc1ccc(Br)cc1Cl	0	17.8µM	0	0
Cc1cccc(OCc2nnc(SCC(=O)Nc3cccc(C(=O)N4CCOCC4)c3)n2C)c1	0	0	0	0
